Data on 59 molecules can be found in PubChem BioAssay AID1259318 (Sanford-Burnham Center for Chemical Genomics, 2017).

Out of some 370,000 compounds screened, about 3,000 (0.81%) were called active. The full list was thinned out, with actives kept by preference. Unmarked numbers belong to inactive results.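 The calls were made as follows: active = activity above about 14% (limit read from the data; passing the limit was not always enough); inactive = the rest.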

For the experiment, the target named is Nuclear receptor subfamily 1 group D member 1 (Homo sapiens) (UniProt P20393). The experiment can be described thus: Rev-erbα–DNA interaction modulation – biochemical, FITC-DNA, fluorescence polarization, uHTS, primary screen (AID 1259318).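 Also: 0% = DMSO wells with 35 nM protein and 100% = DMSO wells with 750 nM protein.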 The note with it: Rev-erbα–FITC-DNA binding, 90 min, at 10 µM, stronger effect = higher value. For orientation: In fluorescence polarisation assays a small probe gives low polarisation when free and higher when bound to something large.
Chain of Nuclear receptor subfamily 1 group D member 1 (Homo sapiens) (P20393 whole entry, looked up): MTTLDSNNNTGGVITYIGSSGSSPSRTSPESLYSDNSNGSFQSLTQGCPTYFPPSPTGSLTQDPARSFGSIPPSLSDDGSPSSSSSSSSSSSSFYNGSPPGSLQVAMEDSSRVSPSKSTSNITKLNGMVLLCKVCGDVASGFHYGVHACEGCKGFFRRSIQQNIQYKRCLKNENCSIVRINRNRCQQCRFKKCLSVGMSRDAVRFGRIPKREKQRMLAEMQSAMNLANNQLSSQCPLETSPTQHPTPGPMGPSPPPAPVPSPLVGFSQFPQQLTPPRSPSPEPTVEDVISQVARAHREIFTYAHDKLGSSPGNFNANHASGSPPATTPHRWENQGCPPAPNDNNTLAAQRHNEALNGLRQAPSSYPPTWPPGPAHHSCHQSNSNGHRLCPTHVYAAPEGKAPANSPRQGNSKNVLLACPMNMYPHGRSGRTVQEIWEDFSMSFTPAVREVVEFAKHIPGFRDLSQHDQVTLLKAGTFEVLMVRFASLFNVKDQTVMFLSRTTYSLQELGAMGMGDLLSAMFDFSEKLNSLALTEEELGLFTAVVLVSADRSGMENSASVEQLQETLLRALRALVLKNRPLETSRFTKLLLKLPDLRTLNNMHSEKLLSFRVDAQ
For `O=C(Nc1ccc(F)c(Cl)c1)C1CCN(S(=O)(=O)c2cccnc2)CC1`, the activity is -4.36%.

As to `COC(=O)Cn1c(=NC(=O)c2cc(OC)c(OC)c(OC)c2)sc2cc(OC)ccc21`, the activity is 23.3% (active).

As for `O=C(Nc1nnc(-c2ccccc2F)s1)c1ccccc1F`, the activity is 23.9% (active).

Regarding `C=CCn1c(CCNC(=O)c2cccs2)n[nH]c1=S`, the activity was -1.01%.

Take `O=C(O)CCC(=O)O`: the activity was -4.29%.

`Cc1ccc(C(=O)C2CCN(CC(=O)NCCC(C)C)CC2)cc1`: the activity was -0.72%.

As to `Cc1cccc(C(=O)Nc2ccccc2C(=O)NCc2cccnc2)c1`, the activity was 0.06%.

Turning to `CCOC(=O)C1CCN(C(=O)C(C)(C)NC(=O)Nc2ccc(F)c(F)c2)CC1`, the activity is -2.08%.

Take `CC1(Cc2cccc(C#N)c2)C(=O)Nc2ccc(-c3cccc(C(F)(F)F)c3)cc21` (centres undefined): the activity is 0.78%.

For `CC(=O)OCC(=O)[C@@]1(O)CCC2C3CCC4=CC(=O)C=C[C@]4(C)[C@@]3(F)[C@@H](O)C[C@@]21C` (some centres undefined), the activity was -0.05%.

`Cc1ccc(-c2noc(CCC(=O)Nc3ccccc3N3CCN(C)CC3)n2)cc1`: the activity is 3.69%.

Regarding `NC(=O)CC(NC(=O)Cc1ccc(Br)cc1)c1ccc(NC2CC3CCC2C3)c([N+](=O)[O-])c1` (centres undefined), the activity is -0.82%.

Regarding `COc1ccc(-c2cc(-c3nnc(SCC(=O)Nc4cccc5ccccc45)n3N)[nH]n2)cc1`, the activity is -0.24%.

Regarding `COc1ccc(OC)c(C2C3=C(N=c4s/c(=C\c5cccc(O)c5)c(=O)n42)c2ccccc2CC3)c1` (centres undefined), the activity is -1.04%.

With `CCN(CC(=O)Nc1c(F)cccc1F)C(=O)C1CCC1`, the activity was -2.66%.

As for `COc1ccc(C(=O)OCCN(C)C2CN(Cc3cn(Cc4cccc(C)c4)nn3)S(=O)(=O)C2)cc1OC` (centres undefined), the activity was -5.04%.

Take `COc1ccc(S(=O)(=O)N2CCOCC2)cc1NC(=O)CSc1ncnc2ccccc12`: the activity was -2.02%.

Regarding `Cc1cc(Cl)ccc1NNC(=O)c1snnc1C`, the activity is 3.67%.

As for `COc1ccccc1NC(=O)c1cc(N2C(=O)C3C4CCC(C4)C3C2=O)ccc1Cl` (centres undefined), the activity was -4.24%.

In the case of `CC(NC(=O)C(C)(C)C)C(c1cccs1)N1CCN(Cc2ccccc2)CC1` (centres undefined), the activity is -5.62%.

For the molecule `Cc1ccc2c(C)c(C(=O)N3CCC(N4CCC(C(=O)NC5CC5)CC4)CC3)oc2c1`, the activity is 5.47%.

As for `CN(C)CCc1c[nH]c2ccc(Cn3cncn3)cc12`, the activity was -0.58%.

With `O=S(=O)(c1ccccc1)N1CCC(c2nc3ccccc3o2)CC1`, the activity is -9.25%.

Turning to `CCOC(=O)Cn1c(=O)oc2cc(S(=O)(=O)NCC3CCCO3)ccc21` (centres undefined), the activity was -1.52%.

As for `COC(=O)c1c(NC(C)=O)sc(C(=O)Nc2ccccc2OC)c1C`, the activity is 32.9% (active).

As for `COc1ccccc1NC(=O)COC(=O)CNC(=O)C1CCCCC1`, the activity is -2.69%.

For `O=S1(=O)CC(N2CCN(Cc3ccccc3F)CC2)CN1Cc1cn(Cc2ccccc2)nn1` (centres undefined), the activity is -7.27%.

Consider `COc1ccc(C(=O)NCC2CCCCC2)cc1S(=O)(=O)N1CCCC1`, for which the activity is 3.18%.

With `Cc1nn(C)cc1N1C(=O)c2cccc3c(N)ccc(c23)C1=O`, the activity was 153% (active).

In the case of `COc1cc2c(cc1NC(=O)CN1CCN(S(=O)(=O)c3ccc(F)cc3)CC1)oc1ccccc12`, the activity was 14.1% (active).

Consider `CCCc1nc2c(C)cc(-c3nc4ccccc4n3C)cc2n1Cc1ccc(-c2ccccc2C(=O)O)cc1`, for which the activity is 3.42%.

With `COc1ccc(-n2c(COc3ccc(C)cc3)nnc2SCC(=O)Nc2ccc(Oc3ccccc3)cc2)cc1`, the activity is -3.25%.

As to `Cc1ccc(C(=O)Nc2nnc(-c3cccs3)s2)cc1C`, the activity was 22.5% (active).

On to `COc1cccc(CNC(=O)[C@H]2CCCN2C(=O)[C@H]2CCCN2C(=O)C2CCCCC2)c1`, for which the activity is 4.65%.

As to `COc1ccc(Cc2nnc(NC(=O)c3ccc(OC)cc3OC)s2)cc1`, the activity was 45.2% (active).

`CN(C)S(=O)(=O)c1ccc(N2CCCC2)c(C(=O)Nc2cccc(F)c2)c1`: the activity is 6.34%.

Regarding `COc1cccc(-c2cc(CNC(=O)[C@@H](Cc3ccccc3)NC(=O)[C@H]3O[C@@H](n4cnc(C(N)=O)n4)[C@H](O)[C@@H]3O)no2)c1`, the activity is 3.31%.

As for `CC(C)C(C#CC1CC1)N(Cc1ccc2c(c1)OCO2)C(N)=NC(=O)/C=C/c1cccc(C(F)(F)F)c1` (centres undefined), the activity was -2.7%.

As for `Cc1ccc(SCC2=NNC(=O)C2)cc1`, the activity was -1.27%.

On to `O=C(NCc1ccc2c(c1)OCO2)c1c(O)nc2sccn2c1=O`, for which the activity was -1.37%.

Take `O=C(O)CSCNC(=O)CC12CC3CC(CC(C3)C1)C2`: the activity was 5.91%.

For the molecule `COc1ccccc1N1CC(C(=O)Nc2ccc(S(=O)(=O)N3CCOCC3)cc2)CC1=O` (centres undefined), the activity is 2.07%.

As for `COCCN1C2=C(COC(C)(C)C2)C(=S)NC1c1ccccc1` (centres undefined), the activity is 1.37%.

In the case of `CN1/C(=C\C=C2\N=C(c3ccc(F)cc3)OC2=O)C(C)(C)c2ccccc21`, the activity is 36.5% (active).

For `CCCCCCNC(=O)CSc1nccn1Cc1ccccc1`, the activity was 1.93%.

Turning to `CCOC(=O)c1sc(=NC(=O)/C=C/c2cccs2)n(C)c1C`, the activity was -0.21%.

For the molecule `COc1ccc(N(Cc2ccc(N(C)C)cc2)C(=O)c2ccc(S(C)(=O)=O)cc2)cc1`, the activity was -2.66%.

In the case of `Cc1c[nH]c2cccc(-c3ccc(Cl)cc3)c12`, the activity was 4.69%.

For the molecule `Cc1nc(Nc2ccccc2C)c2cnn(C)c2n1`, the activity is 3.28%.

As for `CCCNC(=S)NC1CC2CCCC(C1)N2CC(C)C` (centres undefined), the activity is 1.93%.

For `COc1ccc(N(CC(=O)Nc2cccc3ccccc23)S(C)(=O)=O)c(OC)c1`, the activity is 0.94%.

Take `c1ccc2c(c1)nnn2-c1ccncc1`: the activity is 1.17%.

With `CCc1ccc(S(=O)(=O)Nc2ccc(C)c(NS(C)(=O)=O)c2)cc1`, the activity was -7.94%.

In the case of `Cc1cc(NCc2cccnc2)no1`, the activity was 2.81%.

Take `Cc1cc(C)c(C(=O)CSc2nc(C)cc(=O)[nH]2)c(C)c1`: the activity was -1.57%.

Regarding `CCOC(=O)c1sc(NC(=O)CCN2CCOCC2)c(C(=O)OCC)c1C`, the activity was 30.6% (active).

On to `COc1ccc(C(=O)COC(=O)C(O)c2ccccc2)c(OC)c1` (centres undefined), for which the activity was 7.39%.

With `CC12CCC(=O)C=C1CCC1C2[C@@H](O)CC2(C)C1CC[C@]2(O)C(=O)COP(=O)(O)O` (some centres undefined), the activity is 1.93%.

With `Cc1ccc(-c2nc3c(C)cc(Br)cn3c2Cc2ccccc2)cc1`, the activity is 27% (active).
